Reference: PubChem BioAssay AID1159580 (chemical genetic matrix, 2015)
Hit rate of the full screen: of about 5,500 compounds, about 2,000 (36%) were called active. About 18% were inconclusive and are not listed. No stated cut-off is given here; in the data, active means normalized growth mostly below about 0.91 (no sharp cut-off); inconclusive means no clear call, values can overlap the other calls; inactive means mostly above about 0.92. The list shows a part of the results.

Assay: chemical genetic growth profiling, strain panel (AID 1159580);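 further: tested at 20 µM; growth read once vehicle control cultures reached saturation at 30 °C; 1 = growth at the plate median or of vehicle wells; lower values mean less growth of the strain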
Details: growth OD
[1] = S. cerevisiae deletion strains, locus YDL101C, strain DUN1, hits give low values
[2] = S. cerevisiae deletion strains, locus YHR030C, strain SLT2, hits give low values

Measured: normalized growth

N/C(=N/OS(=O)(=O)c1ccc(Cl)cc1)c1ccc(C(F)(F)F)cc1
inactive: S. cerevisiae deletion strains, locus YAL013W, strain DEP1, hits give low values 0.957 | S. cerevisiae deletion strains, locus YBR229C, strain ROT2, hits give low values 0.978 | S. cerevisiae deletion strains, locus YCL061C, strain MRC1, hits give low values 0.946 | [1] 0.958 | S. cerevisiae deletion strains, locus YDL134C, strain PPH21, hits give low values 0.978 | S. cerevisiae deletion strains, locus YDR150W, strain NUM1, hits give low values 0.96 | S. cerevisiae deletion strains, locus YEL061C, strain CIN8, hits give low values 0.997 | S. cerevisiae deletion strains, locus YGR078C, strain PAC10, hits give low values 0.971 | [2] 0.915 | S. cerevisiae deletion strains, locus YHR087W, strain rtc3, hits give low values 1.01 | S. cerevisiae deletion strains, locus YJR043C, strain POL32, hits give low values 0.97 | S. cerevisiae deletion strains, locus YJR075W, strain HOC1, hits give low values 0.955 | S. cerevisiae deletion strains, locus YKL190W, strain CNB1, hits give low values 0.981 | S. cerevisiae deletion strains, locus YLR039C, strain RIC1, hits give low values 0.969 | S. cerevisiae deletion strains, locus YLR058C, strain SHM2 (second series), hits give low values 0.976 | S. cerevisiae deletion strains, locus YLR085C, strain ARP6, hits give low values 0.968 | S. cerevisiae deletion strains, locus YLR262C, strain YPT6, hits give low values 0.999 | S. cerevisiae deletion strains, locus YML094W, strain GIM5, hits give low values 0.985 | S. cerevisiae deletion strains, locus YMR219W, strain ESC1, hits give low values 0.99 | S. cerevisiae deletion strains, locus YMR263W, strain SAP30, hits give low values 0.991 | S. cerevisiae deletion strains, locus YNL153C, strain GIM3, hits give low values 0.976 | S. cerevisiae deletion strains, locus YNL298W, strain CLA4 (second series), hits give low values 0.943 | S. cerevisiae deletion strains, locus YNL322C, strain KRE1, hits give low values 0.967 | S. cerevisiae deletion strains, locus YNR030W, strain Alg12, hits give low values 0.971 | S. cerevisiae deletion strains, locus YOL006C, strain TOP1, hits give low values 0.897 | S. cerevisiae deletion strains, locus YPL055C, strain LGE1, hits give low values 1.02 | S. cerevisiae deletion strains, locus YPL241C, strain CIN2, hits give low values 0.965 | S. cerevisiae deletion strains, locus YPR135W, strain CTF4, hits give low values 0.847 | S. cerevisiae strains, strain wild type, hits give low values 0.973

N/C(CSc1ncccc1C(F)(F)F)=N/OC(=O)Nc1cccc(Cl)c1
active: [2] 0.582 | S. cerevisiae deletion strains, locus YLR113W, strain HOG1, hits give low values 0.819 | S. cerevisiae deletion strains, locus YNL183C, strain NPR1, hits give low values 0.384 | S. cerevisiae deletion strains, locus YPL256C, strain CLN2, hits give low values 0.845
inactive: S. cerevisiae deletion strains, locus YAR019C, strain CDC15, hits give low values 1 | S. cerevisiae deletion strains, locus YBL105C, strain PKC1, hits give low values 0.995 | S. cerevisiae deletion strains, locus YBR135W, strain CKS1, hits give low values 0.969 | S. cerevisiae deletion strains, locus YBR136W, strain MEC1, hits give low values 0.995 | S. cerevisiae deletion strains, locus YBR160W, strain CDC28, hits give low values 0.995 | S. cerevisiae deletion strains, locus YDL017W, strain CDC7, hits give low values 0.996 | S. cerevisiae deletion strains, locus YDL028C, strain MPS1, hits give low values 0.988 | [1] 0.993 | S. cerevisiae deletion strains, locus YDL108W, strain KIN28, hits give low values 0.996 | S. cerevisiae deletion strains, locus YDL132W, strain cdc53, hits give low values 0.98 | S. cerevisiae deletion strains, locus YDL214C, strain PRR2, hits give low values 0.877 | S. cerevisiae deletion strains, locus YDR052C, strain DBF4, hits give low values 1 | S. cerevisiae deletion strains, locus YDR054C, strain cdc34, hits give low values 0.987 | S. cerevisiae deletion strains, locus YDR226W, strain ADK1, hits give low values 0.983 | S. cerevisiae deletion strains, locus YDR477W, strain SNF1, hits give low values 0.857 | S. cerevisiae deletion strains, locus YER123W, strain YCK3, hits give low values 0.724 | S. cerevisiae deletion strains, locus YER133W, strain GLC7, hits give low values 0.82 | S. cerevisiae deletion strains, locus YFL009W, strain cdc4, hits give low values 0.996 | S. cerevisiae deletion strains, locus YFL029C, strain CAK1, hits give low values 0.992 | S. cerevisiae deletion strains, locus YFR003C, strain YPI1, hits give low values 0.995 | S. cerevisiae deletion strains, locus YFR019W, strain FAB1, hits give low values 0.946 | S. cerevisiae deletion strains, locus YFR028C, strain CDC14, hits give low values 0.991 | S. cerevisiae deletion strains, locus YGR040W, strain KSS1, hits give low values 0.881 | S. cerevisiae deletion strains, locus YGR052W, strain FMP48, hits give low values 0.793 | S. cerevisiae deletion strains, locus YGR092W, strain DBF2, hits give low values 0.836 | S. cerevisiae deletion strains, locus YHR079C, strain IRE1, hits give low values 0.788 | S. cerevisiae deletion strains, locus YHR082C, strain KSP1, hits give low values 0.946 | S. cerevisiae deletion strains, locus YHR205W, strain SCH9, hits give low values 0.875 | S. cerevisiae deletion strains, locus YIL147C, strain SLN1, hits give low values 0.995 | S. cerevisiae deletion strains, locus YJL095W, strain BCK1, hits give low values 0.618 | S. cerevisiae deletion strains, locus YJL128C, strain PBS2, hits give low values 0.967 | S. cerevisiae deletion strains, locus YJL157C, strain FAR1, hits give low values 0.94 | S. cerevisiae deletion strains, locus YJR016C, strain ILV3, hits give low values 0.989 | S. cerevisiae deletion strains, locus YJR066W, strain TOR1 (second series), hits give low values 0.71 | S. cerevisiae deletion strains, locus YJR066W, strain TOR1, hits give low values 0.841 | S. cerevisiae deletion strains, locus YKL048C, strain ELM1, hits give low values 0.977 | S. cerevisiae deletion strains, locus YKL067W, strain YNK1, hits give low values 0.897 | S. cerevisiae deletion strains, locus YKL101W, strain HSL1, hits give low values 0.911 | S. cerevisiae deletion strains, locus YKL193C, strain SDS22, hits give low values 0.987 | S. cerevisiae deletion strains, locus YKL203C, strain TOR2, hits give low values 0.93 | S. cerevisiae deletion strains, locus YLR133W, strain CKI1, hits give low values 0.926 | S. cerevisiae deletion strains, locus YLR403W, strain SFP1, hits give low values 0.904 | S. cerevisiae deletion strains, locus YML070W, strain DAK1, hits give low values 0.837 | S. cerevisiae deletion strains, locus YMR001C, strain CDC5, hits give low values 0.994 | S. cerevisiae deletion strains, locus YMR205C, strain PFK2 (second series), hits give low values 0.916 | S. cerevisiae deletion strains, locus YMR277W, strain FCP1, hits give low values 0.988 | S. cerevisiae deletion strains, locus YNL006W, strain LST8, hits give low values 1 | S. cerevisiae deletion strains, locus YNL020C, strain ARK1, hits give low values 0.919 | S. cerevisiae deletion strains, locus YNL161W, strain CBK1, hits give low values 0.986 | S. cerevisiae deletion strains, locus YNL207W, strain RIO2, hits give low values 0.988 | S. cerevisiae deletion strains, locus YNL222W, strain SSU72, hits give low values 0.997 | S. cerevisiae deletion strains, locus YNL307C, strain MCK1 (second series), hits give low values 0.923 | S. cerevisiae deletion strains, locus YOL078W, strain AVO1, hits give low values 0.994 | S. cerevisiae deletion strains, locus YOL136C, strain PFK27, hits give low values 0.916 | S. cerevisiae deletion strains, locus YOR061W, strain CKA2, hits give low values 0.931 | S. cerevisiae deletion strains, locus YOR119C, strain RIO1, hits give low values 0.885 | S. cerevisiae deletion strains, locus YOR231W, strain MKK1, hits give low values 0.749 | S. cerevisiae deletion strains, locus YOR329C, strain SCD5, hits give low values 0.986 | S. cerevisiae deletion strains, locus YPL031C, strain PHO85, hits give low values 0.836 | S. cerevisiae deletion strains, locus YPL153C, strain RAD53, hits give low values 0.717 | S. cerevisiae deletion strains, locus YPL204W, strain HRR25, hits give low values 0.78 | S. cerevisiae deletion strains, locus YPL209C, strain IPL1, hits give low values 0.99 | S. cerevisiae deletion strains, locus YPR025C, strain CCL1, hits give low values 0.988 | S. cerevisiae deletion strains, locus YPR106W, strain ISR1, hits give low values 0.984 | S. cerevisiae deletion strains, locus YPR111W, strain DBF20, hits give low values 0.974 | S. cerevisiae deletion strains, strain NNK1, hits give low values 0.99 | S. cerevisiae deletion strains, strain TSCII, hits give low values 0.991
